The text below walks through data of PubChem BioAssay (NCI).

The panel holds about 83,000 compounds, 20% with a hit somewhere; the sample as a whole holds those more often.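 Each cell line was grown in a 96-well plate and treated with one concentration of compound for 48 hours. Values below 10 were considered active.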 The source made the active and inactive calls.

For the assay, the system named is COLO 205 colon. The assay can be described thus: NCI-60 one-dose screen, 48 h (100 = growth as untreated, 0 = no growth, -100 = all killed). The note with it: 10 µM. On the procedure:
Cells are grown in 96 well plates and exposed to the test compound for 48 hours. Compounds are tested at a single concentration, which is 10^-5 M for most compounds. The reported endpoint is percent growth (GI% or GIPRCNT), where numbers from 0 - 100% represent growth inhibition, and numbers from -100% - 0 represent cell death. For example, a value of 40 represents 60% growth inhibition. A value of 0 means no net growth occurred over the course of the experiment. A value of -40 indicates 40% of cells at the beginning of the experiment died by the end of the experiment. A value of -100 means all cells are dead at the end of the experiment.
NCI-60 Human Tumor Cell Lines Screen was performed using the standard one-dose NCI protocol, which is described in more detail at https://dtp.cancer.gov/discovery_development/nci-60/default.htm.
Compounds with GIPRCNT values below 10 were considered active. Activity score was based on GIPRCNT using the following formula: […]
Score is 0 for GIPRCNT values of 100 or above, 50 for GIPRCNT values of 0, and 100 for GIPRCNT values of -100.
For `O=C(/C=C/c1ccc(Cl)cc1)c1nc2ccccc2n1Cc1ccc(F)cc1`, the growth was 71.9% (inactive).

For `O=C(/C=C/c1cccc(Br)c1)c1nc2ccccc2n1Cc1ccc(F)cc1`, the growth was 79.3% (inactive).

As to `O=C(NCCCCC(c1ccc(F)cc1)c1ccc(F)cc1)Nc1ccc([N+](=O)[O-])c(C(F)(F)F)c1`, the growth was -100% (active).

In the case of `CCOP(=O)(OCC)C(NC(C)=O)C(=O)SCCN` (stereo not given), the growth was 128% (inactive).

For `COC(=O)CCn1c(-c2ccc(-n3cc(-c4ccc(O[C@H]5O[C@@H]6OC7(C)CC[C@H]8[C@H](C)CC[C@@H]([C@H]5C)[C@@]68OO7)cc4)nn3)cc2)nc2ccccc21`, the growth was -26.6% (active).

Consider `CCC[Se]C(=O)c1ccc(C(=O)[Se]CCC)s1`, for which the growth was -85.7% (active).

As for `O=C(/C=C/c1ccco1)c1nc2ccccc2n1Cc1ccc(Br)cc1`, the growth was 69.7% (inactive).

As for `CC1=C(CCC=NNC(N)=O)C2=C(C)C3(CC3)[C@@](C)(O)C(=O)C2=C1`, the growth is -91.4% (active).

For the compound `COc1ccc(/C=C/C(=O)c2nc3ccccc3n2Cc2ccc(Br)cc2)cc1`, the growth is 91.4% (inactive).

As for `CC[C@]12C=CCN3CC[C@@]4(c5ccc(OC)cc5N(C)[C@H]4[C@@](O)(C(=O)OC)[C@@H]1OC(=O)CCCC[P+](C1CCCCC1)(C1CCCCC1)C1CCCCC1)[C@@H]32`, the growth is -76.6% (active).

Take `C[C@H]1[C@H](OC(=O)CCC(=O)N(CCCc2cn(-c3ccc(CN4CCOCC4)cc3)nn2)CCNc2ccnc3cc(Cl)ccc23)O[C@@H]2OC3(C)CC[C@H]4[C@H](C)CC[C@@H]1[C@@]24OO3`: the growth is -30.1% (active).

In the case of `CC[C@]12C=CCN3CC[C@@]4(c5ccc(OC)cc5N(C)[C@H]4[C@@](O)(C(=O)OC)[C@@H]1OC(=O)CCC[P+](c1ccc(C)cc1)(c1ccc(C)cc1)c1ccc(C)cc1)[C@@H]32`, the growth is -50.2% (active).

`C=CC[Se]C(=O)c1cncc(C(=O)[Se]CC=C)c1`: the growth was -47.3% (active).

Take `C=CCN=C([Se])NC(=O)c1ccc2c(c1)OCO2`: the growth was 122% (inactive).

On to `CC[C@]12C=CCN3CC[C@@]4(c5ccc(OC)cc5N(C)[C@H]4[C@@](O)(C(=O)OC)[C@@H]1OC(=O)CCCC[P+](c1ccc(C)cc1)(c1ccc(C)cc1)c1ccc(C)cc1)[C@@H]32`, for which the growth is -64.1% (active).

On to `O=C(/C=C/c1ccco1)c1nc2ccccc2n1Cc1ccc(F)cc1`, for which the growth is 81.9% (inactive).

Regarding `CC12OOC(C)(OO1)C2CCC(=O)NCCCNc1ccnc2cc(Cl)ccc12` (stereo not given), the growth is -62.6% (active).

As for `CN(C)CCc1cn(C2CCC2)c2cccc(O)c12`, the growth was 81.1% (inactive).

For `O=C([Se]C1C=CCCC1)c1ccc(C(=O)[Se]C2C=CCCC2)s1` (stereo not given), the growth is -95.7% (active).

`COc1cc(OC)c(/C=C/C(=O)c2nc3ccccc3n2Cc2ccc(F)cc2)c(OC)c1`: the growth was 108% (inactive).

For the compound `COCCOCCOCCOc1ccc(-n2cc(CCCN(CCNc3ccnc4cc(Cl)ccc34)C(=O)CCC(=O)O[C@@H]3O[C@@H]4OC5(C)CC[C@H]6[C@H](C)CC[C@@H]([C@H]3C)[C@@]46OO5)nn2)cc1`, the growth was 11.8% (inactive).

With `O=C(/C=C/c1ccc(F)cc1)c1nc2ccccc2n1Cc1ccc(Br)cc1`, the growth was -82.4% (active).

For the compound `C#CC[Se]C(=O)c1ccc2n[se]nc2c1`, the growth is 58.6% (inactive).

For the compound `COC(=O)c1ccc(-n2cc(CCCN(CCNc3ccnc4cc(Cl)ccc34)C(=O)CCC(=O)O[C@@H]3O[C@@H]4OC5(C)CC[C@H]6[C@H](C)CC[C@@H]([C@H]3C)[C@@]46OO5)nn2)cc1`, the growth was 14.8% (inactive).

With `COc1cc2cc(C(=O)N3C[C@@H](CCl)c4c3cc(OC(=O)N3CCN(C)[C@@H]5CSSC[C@H]53)c3ccccc43)[nH]c2c(OC)c1OC`, the growth was -59.2% (active).

On to `CC(C)C[C@H](NC(=O)CNC(=O)C[C@H]1O[C@@H]2OC3(C)CC[C@H]4[C@H](C)CC[C@@H]([C@H]1C)[C@@]24OO3)B(O)O`, for which the growth was 17.8% (inactive).

As to `CC12OOC(C)(OO1)C2CCC(=O)OCCNc1ccnc2cc(Cl)ccc12` (stereo not given), the growth is -54.4% (active).

Regarding `CC1=C(CCC=O)C2=C(C)C3(CC3)[C@@](C)(O)C(=O)C2=C1`, the growth was -71.4% (active).

Consider `CC1=C(C=O)C2=C(C)C3(CC3)[C@@](C)(O)C(=O)C2=C1`, for which the growth is 30.4% (inactive).

Turning to `O=C(/C=C/c1cccc(Br)c1)c1nc2ccccc2n1Cc1ccc(Br)cc1`, the growth is -34.1% (active).

Turning to `O=C(NC([Se])=NC1CCCCC1)c1ccc2c(c1)OCO2`, the growth is 28.1% (inactive).

For `O=C(/C=C/c1ccccc1)c1nc2ccccc2n1Cc1ccc(F)cc1`, the growth is -43.4% (active).

In the case of `O=C(/C=C/c1ccc(F)cc1)c1nc2ccccc2n1Cc1ccc(F)cc1`, the growth was -32% (active).

In the case of `O=C(/C=C/c1ccc(Cl)cc1)c1nc2ccccc2n1Cc1ccc(Br)cc1`, the growth is 93.6% (inactive).

Regarding `CC[C@]12C=CCN3CC[C@@]4(c5ccc(OC)cc5N(C)[C@H]4[C@@](O)(C(=O)OC)[C@@H]1OC(=O)CCC[P+](C1CCCCC1)(C1CCCCC1)C1CCCCC1)[C@@H]32`, the growth is -63.6% (active).

With `CC12CCC3(CCC(=O)NCCCNc4ccnc5cc(Cl)ccc45)[C@@](C)(OO[C@]3(C)O1)O2`, the growth was 36.7% (inactive).

`O=C(/C=C/c1ccc(Br)cc1)c1nc2ccccc2n1Cc1ccc(Br)cc1`: the growth was -39.8% (active).

On to `COc1cc(OC)c(S(=O)(=O)N(CCCl)CCCl)cc1C(=O)/C=C/c1ccc(C)cc1`, for which the growth is 117% (inactive).

As for `COc1cc(OC)c(S(=O)(=O)N(CCCl)CCCl)cc1C(=O)/C=C/c1cc(OC)c(OC)c(OC)c1`, the growth is -89.8% (active).

For the compound `COC(=O)C[C@](O)(CCC(C)C)C(=O)O[C@H]1C(OC)=C[C@@]23CCCN2CCc2cc4c(cc2[C@@H]13)OCO4`, the growth was -55.4% (active).
